Data on 96 molecules can be found in PubChem BioAssay AID626 (Vanderbilt High Throughput Screening Facility, 2007).

Each structure is given as a SMILES string. Hit rate of the full screen: of about 64,000 compounds, about 1,900 (3%) were called active.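 The calls were made as follows: active = fluorescence rise, raw or as B-score row- and column-corrected plate score, outside the 99.7% band of its plate's samples, either direction; inactive = the rest.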 The entries come from a sample that favours actives as a whole.

For the assay, the system named is Muscarinic acetylcholine receptor M1. The experiment in a line: M1 muscarinic receptor agonists, primary screen, CHO-M1 cells, Fluo-4 calcium, agonist mode (AID 626). The conditions noted are these: Fluo-4 calcium fluorescence, at 10 µM, stronger effect = higher value.
Regarding `Cc1ccc(NC(=O)CCN2CCc3ccccc3C2)cc1`, the B-score is -0.165 (inactive).

`CS(=O)(=O)N(CC(=O)N1CCOCC1)c1ccc2c3c(cccc13)CC2`: the B-score was 0.155 (inactive).

As to `COc1cc(NS(=O)(=O)c2ccccc2)ccc1-n1nc(C)cc1C`, the B-score was -0.04 (inactive).

Regarding `Clc1cccc(-c2nc3nc4ccccc4nc3n2Cc2ccco2)c1`, the B-score is 2.1 (inactive).

In the case of `CCOCCCNC(=O)Cc1cc(=O)[nH]c(=O)[nH]1`, the B-score was -0.622 (inactive).

Regarding `COc1ccc(N2CCN(CCNC(=O)CCN3C(=O)COc4ccccc43)CC2)cc1`, the B-score was 0.72 (inactive).

Turning to `O=C(NC1CC2CCCC(C1)N2C(=O)N1CCCCC1)C1CCCCC1` (stereo unspecified), the B-score is 0.398 (inactive).

Regarding `Cc1ccc(-c2csc3nnc(SCC(=O)NCc4ccco4)n23)cc1`, the B-score is 0.495 (inactive).

As for `N#CCCN1CCN(S(=O)(=O)c2ccc(S(=O)(=O)NC3CC3)cc2)CC1`, the B-score is 0.386 (inactive).

With `CCOC(=O)NCc1ccc2c(c1)OCO2`, the B-score is 0.801 (inactive).

Consider `CC1CCCC(C)N1C(=O)CN1CCN(c2nc(-c3ccc(F)cc3)cs2)CC1` (stereo unspecified), for which the B-score is 2.64 (active).

With `C=C1c2cc(CC)ccc2NC(=O)N1c1ccc(C)cc1`, the B-score is -1.17 (inactive).

As to `Cc1ccc(S(=O)(=O)Nc2ccc3ncccc3c2)cc1`, the B-score was 3.16 (active).

In the case of `COc1ccccc1CNC(=O)C1CCCN(S(=O)(=O)c2cccc3cccnc23)C1` (stereo unspecified), the B-score is 0.00364 (inactive).

In the case of `CCOC(=O)c1ccc(NC(=O)CSc2nnc(COc3ccccc3OC)n2C)cc1`, the B-score was 0.692 (inactive).

With `Cc1nc2ccccc2c2oc(C(=O)NCCCN3CCC(C)CC3)cc12`, the B-score was 0.3 (inactive).

For `CC(=O)c1ccc(N2C(=NC(=O)C(C)C)SC3CS(=O)(=O)CC32)cc1` (stereo unspecified), the B-score is -0.587 (inactive).

As to `COc1ccc(NC(=O)C2CCCN(S(=O)(=O)c3cccc4cccnc34)C2)cc1` (stereo unspecified), the B-score is 0.324 (inactive).

Consider `COc1ccc(CNC(=O)c2cc3c(=O)n4ccccc4nc3n(CC3CCCO3)c2=N)cc1` (stereo unspecified), for which the B-score is 0.00619 (inactive).

As for `Cc1cc(Nc2ccccc2)n(CCC#N)n1`, the B-score is -0.373 (inactive).

Regarding `CCOc1ccc(Nc2oc(Cc3ccccc3)nc2C#N)cc1`, the B-score was 0.194 (inactive).

Regarding `CCOc1cc(S(=O)(=O)NC2CC(C)(C)NC(C)(C)C2)ccc1F`, the B-score was -1.83 (inactive).

Regarding `CCOC(=O)CSc1nc2c(c(=O)n(C)c(=O)n2C)n1Cc1ccccc1F`, the B-score is -0.066 (inactive).

As for `COc1ccc(NC(C)=O)cc1NC(=O)CN1CCN(C2c3ccccc3-c3ccccc32)CC1`, the B-score was 0.8 (inactive).

With `CC12C(=O)N(n3cnnc3)C(=O)C1C1C=CC2C1` (stereo unspecified), the B-score is 0.0714 (inactive).

Take `Cc1nc2nc(CSc3nc4ccccc4s3)cc(=O)n2[nH]1`: the B-score was 0.684 (inactive).

For `CN1C(=O)c2ccc(NC(=O)C3CCCCC3)cc2C1=O`, the B-score is -1.25 (inactive).

Regarding `COc1ccc(C)cc1NC(=O)c1[nH]c(C)c(C(C)=O)c1C`, the B-score is 1.04 (inactive).

In the case of `CC(=O)N1CCN(C(=O)c2cccc(S(=O)(=O)Nc3ccc(C)cc3)c2)CC1`, the B-score is 0.272 (inactive).

For the molecule `O=C(COc1cccc(-n2cnnn2)c1)NCCC1=CCCCC1`, the B-score was -0.532 (inactive).

As for `Cc1nc2cc(S(=O)(=O)C(F)(F)F)ccc2s1`, the B-score was 0.0196 (inactive).

With `CC(C)(C)c1cc(CN2CCN(CCC#N)CC2)cc(C(C)(C)C)c1O`, the B-score is 25.1 (active).

Take `Cc1cc(C)cc(OCc2nnc(SCC(=O)Nc3ccccc3)o2)c1`: the B-score is 0.534 (inactive).

For `CN1CCN(S(=O)(=O)c2ccc3[nH]cc(C(=O)O)c(=O)c3c2)CC1`, the B-score was 0.537 (inactive).

As to `O=C(Nc1ccccc1-c1nnn(CC(=O)N2CCN(c3ccccc3)CC2)n1)c1cccs1`, the B-score is -0.15 (inactive).

In the case of `CC1CCCCN1CC(=O)NCc1ccc2c(c1)OCO2` (stereo unspecified), the B-score was -0.147 (inactive).

For the molecule `CC1(C)CC(=O)C(C=NCCC2=CCCCC2)=C(O)C1`, the B-score was 0.836 (inactive).

As for `Cc1cccn2c(=O)c3cc(C#N)c(=NC(=O)c4cccnc4)n(CC4CCCO4)c3nc12` (stereo unspecified), the B-score is 37.8 (active).

In the case of `COc1cc(-c2nc(-c3ccncc3)no2)cc(OC)c1OC`, the B-score was -0.116 (inactive).

As for `Cc1nn2c(c1-c1ccccc1)N=C(c1ccco1)CC2c1ccccc1` (stereo unspecified), the B-score was 5.88 (active).

`CCOC(=O)c1sc(NC(=O)C(CC)Sc2nccn2C)nc1C` (stereo unspecified): the B-score is 0.459 (inactive).

`Cc1nc2c(c(=O)n1Cc1ccco1)c1nc3ccccc3nc1n2Cc1ccccc1`: the B-score was -1.33 (inactive).

Turning to `Cc1nc2ccccc2c2oc(C(=O)NCC3CCCO3)cc12` (stereo unspecified), the B-score is 2.93 (active).

With `O=C(c1cccs1)N1CCN(Cc2ccc3c(c2)OCO3)CC1`, the B-score is 0.609 (inactive).

With `c1cnc(NC2C3CC4CC(C3)CC2C4)nc1` (stereo unspecified), the B-score is 2.24 (inactive).

With `CCOC(=O)Nc1ccccc1N1C(=O)c2ccccc2C1=O`, the B-score was -0.565 (inactive).

Regarding `O=C(c1cccc(C(=O)N2CCN(c3ccc(F)cc3)CC2)c1)N1CCN(c2ccc(F)cc2)CC1`, the B-score was 3.5 (active).

Regarding `O=C(OCCO)c1cc(Cl)c(C(=O)OCCO)cc1Cl`, the B-score is 0.283 (inactive).

On to `CCCc1cc(=O)[nH]c(SCC(=O)OCc2ccccc2)n1`, for which the B-score was -0.24 (inactive).

Turning to `Cc1cc(C(F)(F)F)c(C#N)c(SCC(=O)NC2CC2)n1`, the B-score is 0.0289 (inactive).

Turning to `Cn1c(C(=O)NCCc2ccsc2)cc2c(=O)n(C)c3ccccc3c21`, the B-score was 3.97 (active).

With `O=C(O)c1ccc(COc2c(F)c(F)cc(F)c2F)o1`, the B-score is 0.494 (inactive).

For `Cc1nc2ccc(S(=O)(=O)NC(C(=O)N3CCCCCC3)C(C)C)cc2s1` (stereo unspecified), the B-score is 0.688 (inactive).

Regarding `O=C(c1cc(-c2cccs2)on1)N1CCCCC1`, the B-score is 1.09 (inactive).

As to `COc1ccc(CCn2c(-c3ccco3)nc3nc4ccccc4nc32)cc1OC`, the B-score was 5.87 (active).

`COc1ccccc1N1CCN(C(=O)c2cn(-c3ccccc3)nc2-c2cccnc2)CC1`: the B-score was 5.33 (active).

On to `Cn1c(=O)c(=O)n(C)c2cc(S(=O)(=O)NCCc3ccccc3)ccc21`, for which the B-score was 0.704 (inactive).

Consider `O/N=C1\CC2(Cc3nonc31)OCCO2`, for which the B-score is -0.542 (inactive).

Turning to `CC(C)(C)c1ccc(NC(=O)NCc2ccco2)cc1`, the B-score was 0.39 (inactive).

Take `CCC(C)(C)n1nnnc1C(c1cccs1)N1CCN(Cc2ccccc2)CC1` (stereo unspecified): the B-score was 0.516 (inactive).

`Cc1cc(NC(=O)CCC2COc3ccccc3O2)no1` (stereo unspecified): the B-score was -0.76 (inactive).

For the molecule `CC1Cc2ccccc2N1C(=O)CSc1nc2ccccc2o1` (stereo unspecified), the B-score was 0.106 (inactive).

Regarding `Cc1ccc(-n2ncc3c(N4CCN(c5ccc(F)cc5)CC4)ncnc32)c(C)c1`, the B-score was -0.824 (inactive).

On to `O=C(Nc1ccc(Cl)cc1)c1ccsn1`, for which the B-score was -0.00233 (inactive).

Turning to `CCOC(=O)CSC1=C(C#N)C(c2ccco2)C(C(=O)OCc2ccccc2)=C(C)N1` (stereo unspecified), the B-score was -0.00433 (inactive).

Regarding `COc1cc2c(cc1OC)C(c1ccc(C)o1)CC(=O)N2` (stereo unspecified), the B-score is 0.00289 (inactive).

Take `O=C(c1ccco1)N1CCN(C(=O)C2CC(c3ccc(Cl)c(Cl)c3)=NO2)CC1` (stereo unspecified): the B-score is -0.464 (inactive).

`CCn1c(Cc2ccccc2)nnc1SCc1nc2ccccc2c(=O)[nH]1`: the B-score is 0.17 (inactive).

In the case of `CCOc1ccc(NC(=O)N2CC=C(n3c(=O)[nH]c4ccccc43)CC2)cc1`, the B-score was 3.49 (active).

For `COc1ccc(CCNC(=O)C2CCN(c3nn4c(=O)cc(C)nc4s3)CC2)cc1OC`, the B-score is 4.73 (active).

Turning to `COc1ccccc1NC(=O)CSc1nnc(Cc2cccn2C)n1-c1ccc(F)cc1`, the B-score was -0.202 (inactive).

For `Cc1ccc(-c2c3c(=O)n(C)c(=O)n(C)c3cn2-c2ccccc2O)cc1`, the B-score was 0.252 (inactive).

With `O=C(Nc1ccon1)c1cccc(Cl)c1`, the B-score is -0.792 (inactive).

For the molecule `Cc1cccc2cc(CN(Cc3cccs3)C(c3nnnn3C3CCCC3)C(C)C)c(=O)[nH]c12` (stereo unspecified), the B-score was -0.692 (inactive).

For the molecule `O=C(CSc1nc2ccccc2o1)N1CCN(c2ccccc2)CC1`, the B-score is -0.706 (inactive).

As for `C1=C(CCNc2ncnc3c2cnn3-c2ccccc2)CCCC1`, the B-score was 0.14 (inactive).

Regarding `O=C(O)c1ccc(COCC(F)(F)F)cc1`, the B-score is 3 (active).

For the molecule `COc1cc(C(=O)Nc2nccs2)cc(OC)c1OC`, the B-score was 1.84 (inactive).

Take `Cc1nnc(SCC(=O)NCc2cccs2)[nH]c1=O`: the B-score was 0.134 (inactive).

For the molecule `COCCNC(=O)C(c1ccc(C)o1)N(Cc1ccccc1)C(=O)Cn1nnc2ccccc21` (stereo unspecified), the B-score is -0.295 (inactive).

Regarding `COc1ccc(N(CC(=O)NC(C)(C)C)C(=O)c2ccco2)cc1`, the B-score is 3.36 (active).

For `COCCN1C(=O)c2oc3c(C)cc(C)cc3c(=O)c2C1c1cccc(O)c1` (stereo unspecified), the B-score is 0.00288 (inactive).

For the molecule `Cc1cccc2cc(C#N)c(N3CCCC3)nc12`, the B-score is 1.26 (inactive).

Regarding `CC1=NCCN1S(=O)(=O)c1ccc(Br)c(C)c1`, the B-score is 0.66 (inactive).

For `O=C(CN1C(=O)COc2ccccc21)Nc1ccc(F)cc1`, the B-score is 0.887 (inactive).

On to `COc1ccccc1NC(=O)CSc1nnc(Cn2nnc(-c3ccccc3)n2)n1-c1ccccc1`, for which the B-score is 2.12 (active).

Turning to `CC(C[N+](C)(C)C)OC(N)=O` (stereo unspecified), the B-score was 67.7 (active).

As for `O=C(COc1ccc(Cl)cc1)Nc1ccccc1CO`, the B-score was 1.32 (inactive).

Turning to `O=C(Nc1ccccc1N1CCCCC1)c1cccc(F)c1`, the B-score was 0.341 (inactive).

`O=C(CN1CCN(c2nc(-c3ccccc3)cs2)CC1)NCc1ccc2c(c1)OCO2`: the B-score is -0.269 (inactive).

For `COCCn1c(CN(Cc2ccccc2)Cc2ccccc2)nc2c1c(=O)n(C)c(=O)n2C`, the B-score was 0.66 (inactive).

For the molecule `O=C(NCCC1=CCCCC1)C1CCN(Cc2cnn(-c3ccccc3)c2-n2cccc2)CC1`, the B-score was 3.61 (active).

For `O=C(Nc1nn(Cc2ccccc2F)cc1Br)c1cccs1`, the B-score was -0.416 (inactive).

For the molecule `COc1ccc(Nc2oc(-c3ccccc3Cl)nc2C#N)cc1`, the B-score was 37.2 (active).

As to `Cc1ccccc1NC(=O)CNc1ccccc1N1CCCCC1`, the B-score was 1.11 (inactive).

Turning to `O=C(c1ccc(=O)[nH]c1)N(Cc1ccco1)C1(C(=O)NC2CCCCC2)CCCCC1`, the B-score is 0.118 (inactive).
